PubChem BioAssay AID449762 (Southern Research Specialized Biocontainment Screening …, 2010)
About 1,900 (0.58%) of roughly 330,000 compounds were called active. Roughly 4% stayed inconclusive and do not appear here. Only a sample is shown. Results with a measured potency or affinity are listed apart. Values without a mark were called inactive. No stated cut-off is given here; in the data, inconclusive means inhibition above about 70% without an active follow-up result; inactive means below that.

Assay: M. tuberculosis growth inhibition, HTS (AID 449762);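 further: bacterial growth assessed after seven days of incubation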
Details: M. tuberculosis H37Rv growth inhibition, 7H9 media; at 25 µM; active compounds read high

Structure (SMILES) | inhibition [%]
CC(C)CCNC(=O)C1CCCN(S(=O)(=O)c2ccc(-n3cnnn3)cc2)C1 (centres undefined) | 1.26
CCOC(=O)/C=C/C(=O)OCc1csc(CC(=O)Nc2ccccc2C)n1 | -12.3
C/C=C/C(=O)OCc1csc(CC(=O)Nc2ccccc2C)n1 | -2.53
Cc1cc(NC(=O)/C(C#N)=C/c2ccc(-c3cccc(C(F)(F)F)c3)o2)n(-c2ccccc2)n1 | 9.74
O=C(NNc1nc2ccccc2s1)Nc1ccc(F)cc1 | 7.66
COc1ccc2nc(NNC(=O)COc3ccccc3)sc2c1 | 6.88
CC(=O)NNc1nc2ccccc2s1 | -19.1
COc1ccc(OCC(=O)NNc2nc3ccccc3s2)cc1 | 70
CCc1[nH]nc(C(=O)N2CCCC(C(=O)c3cccc(OC(C)C)c3)C2)c1C (centres undefined) | 8.32
CCOC(=O)Cn1nc(-c2ccc(C)cc2)ccc1=O | -1.62
COC(=O)c1ccc(C(=O)OC)c(NC(=O)CSc2ccccn2)c1 | 45
CCOC(=O)c1ccccc1NC(=O)CSc1cccc[n+]1[O-] | -5.24
Cc1c(Cl)cccc1NC(=O)CCN1CCN(C)CC1 | -6.21
O=C(NCCc1ccccc1)c1c(O)c2cccc3c2n(c1=O)CC3 | -1.91
CCCCN(C(=O)NC(=O)Nc1ccc(C)cn1)S(C)(=O)=O | -2
CC1CCN(CCCn2c(SCC(=O)Nc3ccccc3Cl)nc3ccccc3c2=O)CC1 | 6.66
Cc1ccc(NC(=O)CSc2nc3ccccc3c(=O)n2CCCN2CCCCC2)cc1C | 24.1
Cc1ccccc1N(Cc1cc(=O)[nH]c2ccccc12)C(=O)C(C)C | -1.51
C#CCCC/C(=C\C(=O)N(C)[C@H](C(=O)N(C)[C@H](C(=O)N(C)[C@H](C(=O)N(C)[C@H](C(N)=O)C(C)C)C(C)C)C(C)C)C(C)C)OC | 2.88
Cc1cccc([C@@H]2[C@@H]3C(=O)N(Cc4ccccc4)C(=O)[C@@H]3[C@]3(Cc4ccccc4)C(=O)N(c4cccc(Cl)c4)C(=O)N23)c1 | 12.6

Structure (SMILES) | inhibition [%]
Cc1cc(Cn2nc(C(=O)NCc3cccc(Br)c3)cc2-c2ccccc2)on1 | 25.4
Cc1ccc(N2C(=S)NC3c4cc(Cl)ccc4OC2(C)C3C(=O)N(C)C)cc1 (centres undefined) | 0.53
CN(C)C(=O)C1C2NC(=S)N(c3cccc(Cl)c3)C1(C)Oc1ccc(Cl)cc12 (centres undefined) | -0.86
CSc1cccc(CN2CCN(CCC(C)C)C(CCO)C2)c1 (centres undefined) | -6.35
COc1ccc(NC(=O)c2cn(CCC#N)nc2-c2ccccc2)cc1 | 1.76
Cc1nc(C)c(C(=O)N(c2ccc(F)cc2)C(C(=O)NCC2CCCO2)c2ccccc2)s1 (centres undefined) | 6.83
Cc1onc(C(=O)N2CCN(Cc3ccccc3)CC2)c1[N+](=O)[O-] | 3.07
CC(=N\NC(=O)c1ccccc1)/C(=N/O)C(=O)Nc1ccccc1 | 19.5
O=C1C(c2c(O)[nH]c3ccccc23)=Nc2ccccc21 | 26.2
O=C1C(C2=C(O)c3ccccc3C2=O)=Nc2ccccc21 | -18.6
O=C(CCCn1c(=O)[nH]c2cc(Cl)ccc2c1=O)NCCCN1CCCC1=O | 1.6
C=CCn1c(SC)nnc1-c1ccc2ncccc2c1 | 0.53
COc1ccc(NC(=O)c2ccc(COc3ccccc3Br)o2)cc1OC | 55.9
COc1ccccc1OCc1ccc(C(=O)Nc2cc(OC)c(OC)c(OC)c2)o1 | 1.45
O=C1CC2(CCCCC2)Oc2ccccc21 | 2.84
O=C(NCC1CC1)c1ccc(Oc2cc(Cl)cc(Cl)c2)o1 | 8.88
Fc1ccc(/C=C\c2nccc3c2[nH]c2ccccc23)cc1 | 3.87
N#Cc1ccc(/C=C\c2nccc3c2[nH]c2ccccc23)cc1 | 23.4
CCCn1c(SCC(=O)N2CCCc3ccccc32)nnc1-c1ccco1 | -5.68
C=CCN(C/C(=N\O)c1sc(C(=O)OCC)nc1C)c1cccc(Br)c1 | 62.6

Structure (SMILES) | inhibition [%]
CCOC(=O)c1nc(C)c(C(C)=O)s1 | -0.23
CCOC(=O)c1c(C)[nH]c(C(=O)OCC(=O)NCc2ccc(F)cc2)c1C | -3.74
COc1ccc(OC)c(Nc2nc(-c3sc(N)nc3C)cs2)c1 | 65.1
COc1ccc(Nc2nc(-c3sc(C)nc3C)cs2)cc1 | 11.6
CCNC(=O)N(CCOC)CC1CCCN(C2Cc3ccccc3C2)C1 (centres undefined) | -1.33
Cc1cccc(CCNS(=O)(=O)c2ccc(S(=O)(=O)N3CCC(C)CC3)cc2)c1 | -1.34
O=C1C(=C(O)c2ccccc2)C(=O)c2ccccc21 | 4.16
COC1=C(c2ccccc2)C(=O)c2ccccc2C1=O | 5.34
CC(=O)Nc1ccc(S(=O)(=O)NC2(C(F)(F)F)NC(=O)N(c3ccccc3F)C2=O)cc1 (centres undefined) | -8.69
Cc1cc(OCCCCOc2ccc(S(N)(=O)=O)c(C)c2)ccc1S(N)(=O)=O | 20.1
CCOc1ccc2c(c1)C(=O)c1cc(OCC(=O)O)ccc1-2 | 1.9
CCc1cc(=O)oc2cc(C)cc(OC(=O)c3ccco3)c12 | 4.45
Cc1nn(-c2ccccc2)c(Cl)c1C(=O)Nc1nnc(C2CCCC2)s1 | 38.7
CCc1nnc(NC(=O)c2c(C)nn(-c3ccccc3)c2Cl)s1 | 25.5
O=C(NCc1ccccc1)Nc1cccn(Cc2cccc(F)c2)c1=O | 5.8
COC(=O)[C@@]1(Cc2ccccc2)C=C[C@@H](C)N1C(C)=O | -1.39
CC(NC(=S)NCCN1CCOCC1)C12CC3CC(CC(C3)C1)C2 (centres undefined) | -0.91
COC(=O)C1=C(C)N(Cc2ccccc2)C(=NCc2cc(OC)c(OC)c(OC)c2)N[C@H]1c1ccccc1 | -1.97
COC(=O)C1=C(C)N(Cc2ccccc2)C(=NCc2ccccc2)N[C@H]1c1ccccc1 | 28.6
